Assay [1] is described as follows: NCI Yeast Anticancer Drug Screen. Data for the rad50 strain (AID 155).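 Also: 0% = growth of vehicle-only cultures of the same strain.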 Particulars: S. cerevisiae rad50 strain growth inhibition, active compounds read high. Summed up: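 Yeast carrying a defined DNA repair defect were exposed to test compounds, and growth was compared with vehicle-treated controls to give percent inhibition.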
Assay [2] can be described thus: NCI Yeast Anticancer Drug Screen. Data for the mec2-1 strain (AID 157). The following applies: S. cerevisiae mec2-1 strain, active compounds read high. Summed up: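 Vehicle-treated cultures served as reference for growth inhibition of compound-exposed mec2-1 yeast.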
The nature of assay [3]: NCI Yeast Anticancer Drug Screen. Data for the sgs1 mgt1 strain (AID 161).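 Also: 0% = growth of cultures given vehicle only.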 Particulars: S. cerevisiae sgs1 mgt1 strain, active compounds read high. Summed up: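 Genetically altered yeast, compound exposure, growth inhibition relative to vehicle.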
Assay [4] in a line: NCI Yeast Anticancer Drug Screen. Data for the cln2 rad14 strain (AID 165).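 Also: 0% = growth equal to vehicle treated cultures.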 Particulars: S. cerevisiae cln2 rad14 strain, active compounds read high. Summed up: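 Each compound was tested on cln2 rad14 yeast. Inhibition of growth was calculated against vehicle-exposed controls.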
Assay [5] can be described thus: NCI Yeast Anticancer Drug Screen. Data for the bub3 strain (AID 167). The following applies: S. cerevisiae bub3 mutant strain, active compounds read high. Summed up: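 Compounds were applied to a genetically altered yeast strain carrying a cell-cycle control defect. Growth inhibition was scored against vehicle-treated controls.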
Assay [6] is described as follows: NCI Yeast Anticancer Drug Screen. Data for the mlh1 rad18 strain (AID 175). Particulars: S. cerevisiae mlh1 rad18 strain growth inhibition, active compounds read high. Summed up: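 Vehicle-treated cultures served as the reference for growth inhibition in a yeast strain carrying DNA damage repair alterations exposed to each compound.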
[7] abbreviates: at 5.0 µM (retest, dose inferred, filed as 0.5).
Setting [8] is: at 50.0 µM (retest, dose inferred, filed as 5.0).

Structures are written as SMILES. The panel holds about 79,000 compounds, 15% with a hit somewhere; the sample as a whole holds those more often. A number with no mark means an inactive call. The source made the active and inactive calls. Rule as the data show it: active = growth inhibition above about 70%; inactive = the rest.

For the molecule `CCS(=O)(=O)/C=C\S(=O)(=O)CC`, the growth inhibition in assay [1] (setting [7]) is -154%; in assay [1] (setting [8]) it was -117%; in assay [1] (at 50.0 µM), 37.2%; in assay [2] (setting [7]), -52%; in assay [2] (setting [8]) it was -36%; in assay [2] (at 50.0 µM) it was 47.5%. Besides, the growth inhibition in assay [3] (setting [7]) is -64%; in assay [3] (setting [8]), -43%; in assay [3] (at 50.0 µM), 47.3%; in assay [4] (setting [7]), -49%; in assay [4] (setting [8]), -37%; in assay [4] (at 50.0 µM), -12.7%. The growth inhibition was -65% in assay [5] (setting [7]); -59% in assay [5] (setting [8]); 88.3% (active) in assay [5] (at 50.0 µM); -147% in assay [6] (setting [7]); -70% in assay [6] (setting [8]); 69% in assay [6] (at 50.0 µM).

For `COc1ccc(-c2nc(N)n(C)c2SSc2c(-c3ccc(OC)cc3)nc(N)n2C)cc1`, the growth inhibition in assay [1] (setting [7]) was 2%; in assay [1] (setting [8]) it was 26%; in assay [1] (at 50.0 µM) it was 23.6%; in assay [2] (setting [7]), -4%; in assay [2] (setting [8]) it was 26%; in assay [2] (at 50.0 µM), 5.2%. Also, the growth inhibition in assay [3] (setting [7]) is 28%; in assay [3] (setting [8]), 27%; in assay [3] (at 50.0 µM), 2.5%; in assay [4] (setting [7]), 6%; in assay [4] (setting [8]), 30%; in assay [4] (at 50.0 µM) it was 6.95%. For the same molecule, the growth inhibition in assay [5] (setting [7]) is 41%; in assay [5] (setting [8]) it was 50%; in assay [5] (at 50.0 µM) it was 3.6%; in assay [6] (setting [7]) it was -2%; in assay [6] (setting [8]), 28%; in assay [6] (at 50.0 µM) it was -15.6%.

For `O=[N+]([O-])c1ccc(O)c(/C=N\NC(=S)Nc2ccc3cn[nH]c3c2)c1`, the growth inhibition in assay [1] (setting [7]) was -2%; in assay [1] (setting [8]), 33%; in assay [1] (at 50.0 µM), 74.3% (active); in assay [2] (setting [7]), 1%; in assay [2] (setting [8]) it was 20%; in assay [2] (at 50.0 µM) it was 47.2%. In addition, the growth inhibition in assay [3] (setting [7]) was 11%; in assay [3] (setting [8]), 37%; in assay [3] (at 50.0 µM), 41.2%; in assay [4] (setting [7]) it was -17%; in assay [4] (setting [8]), 37%; in assay [4] (at 50.0 µM), 32.6%. Further, the growth inhibition in assay [5] (setting [7]) is -2%; in assay [5] (setting [8]), 52%; in assay [5] (at 50.0 µM), 49.1%; in assay [6] (setting [7]), 12%; in assay [6] (setting [8]), 41%; in assay [6] (at 50.0 µM), 30.8%.

Take `CCS(=O)(=O)/C=C/c1ccncc1`: the growth inhibition in assay [1] (setting [7]) is -3%; in assay [1] (setting [8]), 11%; in assay [1] (at 50.0 µM), 24.7%; in assay [2] (setting [7]), 3%; in assay [2] (setting [8]), -1%; in assay [2] (at 50.0 µM) it was 27.9%. In addition, the growth inhibition is -2% in assay [3] (setting [7]); 12% in assay [3] (setting [8]); 6.4% in assay [3] (at 50.0 µM); 1% in assay [4] (setting [7]); 12% in assay [4] (setting [8]); 5.85% in assay [4] (at 50.0 µM). In addition, the growth inhibition was -2% in assay [5] (setting [7]); 2% in assay [5] (setting [8]); 7.9% in assay [5] (at 50.0 µM); 11% in assay [6] (setting [7]); 11% in assay [6] (setting [8]); 20.3% in assay [6] (at 50.0 µM).

For the molecule `OCc1ccc2c(c1)CC1(C2)Cc2cc3c(cc2C1O)CCC3` (configuration not stated), the growth inhibition in assay [1] (setting [7]) was 20%; in assay [1] (setting [8]), 41%; in assay [1] (at 50.0 µM) it was 48.6%; in assay [2] (setting [7]), 18%; in assay [2] (setting [8]) it was 36%; in assay [2] (at 50.0 µM), 42.4%. Besides, the growth inhibition in assay [3] (setting [7]) is 3%; in assay [3] (setting [8]), 22%; in assay [3] (at 50.0 µM) it was 51.8%; in assay [4] (setting [7]), 5%; in assay [4] (setting [8]) it was 51%; in assay [4] (at 50.0 µM), 47.4%. Moreover, the growth inhibition in assay [5] (setting [7]) was 21%; in assay [5] (setting [8]), 59%; in assay [5] (at 50.0 µM), 33.2%; in assay [6] (setting [7]), 20%; in assay [6] (setting [8]) it was 57%; in assay [6] (at 50.0 µM), 71% (active).

Regarding `Cc1c(N)nc(C2CC(=O)N2CC(N)C(N)=O)nc1C(=O)NC(C(=O)NC(C)C(O)C(C)C(=O)NC(C(=O)NCCc1nc(-c2nc(C(=O)NCCCNC3CCCC3)cs2)cs1)C(C)O)C(OC1OC(CO)C(O)C(O)C1OC1OC(CO)C(O)C(OC(N)=O)C1O)c1cnc[nH]1` (configuration not stated), the growth inhibition in assay [1] (setting [7]) is 98% (active); in assay [1] (setting [8]) it was 99% (active); in assay [1] (at 50.0 µM), 92.2% (active); in assay [2] (setting [7]) it was 97% (active); in assay [2] (setting [8]), 99% (active); in assay [2] (at 50.0 µM) it was 93.3% (active). Further, the growth inhibition in assay [3] (setting [7]) is 96% (active); in assay [3] (setting [8]), 98% (active); in assay [3] (at 50.0 µM), 93.5% (active); in assay [4] (setting [7]), 93% (active); in assay [4] (setting [8]) it was 97% (active); in assay [4] (at 50.0 µM) it was 88.3% (active). In addition, the growth inhibition in assay [5] (setting [7]) is 97% (active); in assay [5] (setting [8]), 98% (active); in assay [5] (at 50.0 µM) it was 93.5% (active); in assay [6] (setting [7]), 98% (active); in assay [6] (setting [8]), 99% (active); in assay [6] (at 50.0 µM), 92% (active).

In the case of `OCC1CCc2[nH]c3ccccc3c2C1` (configuration not stated), the growth inhibition in assay [1] (setting [7]) was -159%; in assay [1] (setting [8]), -160%; in assay [1] (at 50.0 µM), -7.95%; in assay [2] (setting [7]), -53%; in assay [2] (setting [8]) it was -59%; in assay [2] (at 50.0 µM) it was -6.55%. Also, the growth inhibition in assay [3] (setting [7]) is -67%; in assay [3] (setting [8]) it was -68%; in assay [3] (at 50.0 µM), -4.2%; in assay [4] (setting [7]) it was -56%; in assay [4] (setting [8]), -76%; in assay [4] (at 50.0 µM), 30.9%. The growth inhibition in assay [5] (setting [7]) is -65%; in assay [5] (setting [8]), -58%; in assay [5] (at 50.0 µM) it was 12%; in assay [6] (setting [7]), -128%; in assay [6] (setting [8]), -123%; in assay [6] (at 50.0 µM) it was 3.5%.

Take `CCC[CH2][Ge]([CH2]CCC)([CH2]CCC)[O]C(=O)C(OC(C)=O)c1ccccc1` (configuration not stated): the growth inhibition in assay [1] (setting [7]) is 95% (active); in assay [1] (setting [8]) it was 95% (active); in assay [1] (at 50.0 µM), 78% (active); in assay [2] (setting [7]) it was 85% (active); in assay [2] (setting [8]), 85% (active); in assay [2] (at 50.0 µM) it was 75.2% (active). Further, the growth inhibition is 98% (active) in assay [3] (setting [7]); 98% (active) in assay [3] (setting [8]); 86% (active) in assay [3] (at 50.0 µM); 55% in assay [4] (setting [7]); 55% in assay [4] (setting [8]); 71% (active) in assay [4] (at 50.0 µM). Also, the growth inhibition in assay [5] (setting [7]) is 62%; in assay [5] (setting [8]), 62%; in assay [5] (at 50.0 µM), 85% (active); in assay [6] (setting [7]), 87% (active); in assay [6] (setting [8]) it was 87% (active); in assay [6] (at 50.0 µM) it was 79.5% (active).

With `CN(C)C=C1C(Cl)=C(C=O)CC(C=O)=C1Cl`, the growth inhibition in assay [1] (setting [7]) is 2%; in assay [1] (setting [8]), 24%; in assay [1] (at 50.0 µM), 12.3%; in assay [2] (setting [7]), 3%; in assay [2] (setting [8]), 26%; in assay [2] (at 50.0 µM), 23.1%. Further, the growth inhibition in assay [3] (setting [7]) is 3%; in assay [3] (setting [8]), 36%; in assay [3] (at 50.0 µM) it was 63.7%; in assay [4] (setting [7]), -2%; in assay [4] (setting [8]), 3%; in assay [4] (at 50.0 µM), 40.3%. Further, the growth inhibition in assay [5] (setting [7]) is -2%; in assay [5] (setting [8]) it was 9%; in assay [5] (at 50.0 µM), 18.5%; in assay [6] (setting [7]) it was 0%; in assay [6] (setting [8]), -12%; in assay [6] (at 50.0 µM), 89.5% (active).

Values taken from PubChem BioAssay (NCI).
